This passage reports outcome results from PubChem BioAssay AID651926 (Vanderbilt Specialized Chemistry Center, 2012).

This assay deals with Histone deacetylase 2 (Homo sapiens) (UniProt Q92769). Description: HDAC2 enzyme inhibition, profiling panel, selectivity assay for E-cadherin restoration project, biochemical, HDAC isoform panel (AID 651926).

Calls of active or inactive are those of the source. How the calls were made is not given here.

Chain of Histone deacetylase 2 (Homo sapiens) (Q92769 whole entry, looked up, canonical isoform): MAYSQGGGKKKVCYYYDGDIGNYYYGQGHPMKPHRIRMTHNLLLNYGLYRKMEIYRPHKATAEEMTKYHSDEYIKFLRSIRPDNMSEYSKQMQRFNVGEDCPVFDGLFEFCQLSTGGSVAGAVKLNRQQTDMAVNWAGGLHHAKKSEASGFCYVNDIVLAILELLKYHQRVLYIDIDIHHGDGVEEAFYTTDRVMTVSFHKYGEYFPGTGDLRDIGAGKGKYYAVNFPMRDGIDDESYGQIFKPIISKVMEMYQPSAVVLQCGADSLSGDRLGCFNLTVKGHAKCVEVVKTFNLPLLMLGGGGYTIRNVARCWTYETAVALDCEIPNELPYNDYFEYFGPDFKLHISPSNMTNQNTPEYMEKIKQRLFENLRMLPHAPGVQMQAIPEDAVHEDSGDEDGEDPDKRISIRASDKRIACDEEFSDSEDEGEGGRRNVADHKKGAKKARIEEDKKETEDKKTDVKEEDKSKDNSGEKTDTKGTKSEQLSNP

On to `O=C(NCCCNC(=O)c1ccc[nH]c1=O)c1cc(-c2ccccc2)on1`, for which the compound was classed as inactive.
